According to PubChem BioAssay (NCATS):
Results filed as inconclusive are left out. Activity calls are given as the source filed them. Unless noted, the call rests on the fitted dose curve; in most records, active means well fitted curve in the direction sought with a large enough effect; inconclusive means small, poorly fitted or top-dose-only effect, or another doubt; inactive means no such curve, though single readings can be large; an effect the other way counts as inactive or inconclusive.

Legend:
[1] = molecular target: Thyrotropin receptor (Homo sapiens) (UniProt P16473); test: qHTS Assay for Antagonists of the Thyroid Stimulating Hormone Receptor (AID 488980); further: series mostly up to about 58 µM
Summary of the method: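 TSHR-transfected HEK293 cells (2000/well) in HEPES-buffered HBSS with 70 uM RO 20-1724 were stimulated with 4 nM TSH (EC80, final) in the presence of compound. cAMP was measured by HTRF competition after lysis and 30 min at RT.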

[2] = molecular target: D(1A) dopamine receptor (Homo sapiens) (UniProt P21728); test: HTS Assay for Allosteric Agonists of the Human D1 Dopamine Receptor: Primary Screen for Agonists (AID 488981)
Summary of the method: (§1)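 Tetracycline-induced HEK293 T-REx cells force-coupled to calcium signalling were incubated overnight at 30 C and dye-loaded at room temperature. Calcium flux over 180 s after compound addition flagged agonists; a further 180 s read after EC20 dopamine flagged potentiators.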

[3] = molecular target: D(1A) dopamine receptor (Homo sapiens) (UniProt P21728); test: HTS Assay for Allosteric Agonists of the Human D1 Dopamine Receptor: Primary Screen for Potentiators (AID 488982)
Summary of the method: as §1

[4] = Validation screen for small molecules that induce genotoxicity in human embryonic kidney (HEK293T) cells expressing luciferase-tagged ELG1 (AID 493106)
Summary of the method: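 ELG1-luciferase reporter readout (ONE-Glo, 30 min, room temperature) after 16 hr compound treatment at 37 °C of HEK293T cells at 2,000 per well. Rising luminescence flags genotoxic stress.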

[5] = molecular target: ATPase family AAA domain-containing protein 5 (Homo sapiens) (UniProt Q96QE3); test: Validation screen for small molecules that inhibit ELG1-dependent DNA repair in human embryonic kidney (HEK293T) cells expressing luciferase-tagged ELG1 (AID 493107);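 further: series mostly up to about 46 µM; inhibitors lower the ELG1-luciferase luminescence signal; nearly all actives have a fitted effect of over 70% in size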
Summary of the method: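 Luciferase read-out, ONE-Glo, 30 min at room temperature, follows 16 h co-exposure at 37 C of compound and the DNA-damaging agent 5-fluorouridine. Cells: HEK293T with ELG1-luciferase fusion, 2,000 per well, DMSO as vehicle.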

[6] = Nrf2 qHTS screen for inhibitors: Validation (AID 493153; active means well fitted inhibition curve with a large enough effect in the main read-out, with a control signal flat, not every such curve was filed as active); conditions: Potency: luciferase luminescence; viability change: measured here: cytotoxicity max response
Summary of the method: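 Concentration-response on A549 ARE_Fluc reporter cells exposed 18-24 h at 37 C, 5% CO2. Cytotoxicity read first by CellTiter-Fluor fluorescence (Ex 405/Em 525), then Nrf2 inhibition by BugLite luminescence after 15 min.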

[7] = molecular target: Galactokinase (Homo sapiens) (UniProt P51570); test: qHTS Validation Assay for Inhibitors of Human Galactokinase (GALK) (AID 493189)
Summary of the method: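 GALK (5 nM) with 35 uM ATP and 100 uM galactose in HEPES pH 8.0 with MgCl2, NaCl, DTT and BSA. Reaction ran 1 h at room temperature. Residual ATP read by Kinase-Glo Plus luminescence.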

[8] = Validation screen for small molecules that induce DNA re-replication in SW480 colon adenocarcinoma cells (AID 504364)
Summary of the method: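 Image-based DNA content read-out: Hoechst stain 40 min, total nuclear fluorescence intensity (ex 405 nm, em 500-530 nm) after 48 h compound exposure of 250 SW480 cells/well at 37 C, 5% CO2, versus DMSO vehicle.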

[9] = molecular target: Peptidyl-prolyl cis-trans isomerase NIMA-interacting 1 (Homo sapiens) (UniProt Q13526); test: qHTS Validation Assay to Find Inhibitors of Pin1 (AID 504536; active means well fitted inhibition curve with a large enough effect in the polarisation, with a control signal flat, not every such curve was filed as active; the % refers to the polarisation)
Summary of the method: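 Fluorescence polarization competition: compounds (titration) displace HiFluor-488-labeled Pin1-1b peptide from Pin1 (0.3 uM final) in pH 7.5 HEPES buffer with DTT, 10 min at room temperature; %Activity normalized to no-enzyme wells, curves fitted.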

[10] = molecular target: Phosphoglycerate kinase, glycosomal (Trypanosoma brucei brucei) (UniProt P07378); test: qHTS Validation Assay to Find Inhibitors of Phosphoglycerate Kinase (AID 504547)
Summary of the method: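 In TEA buffer (100mM, pH 7.6) containing 5mM MgCl2 and 0.01% Tween-20, the GAPDH-coupled PGK reaction proceeded for 60 minutes at room temperature before a single luminescence reading using Kinase-Glo Plus.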

[11] = molecular target: phosphoglycerate mutase (Leishmania major) (UniProt Q4Q090); test: qHTS Validation Assay to Find Inhibitors of Phosphoglycerate Mutase (AID 504548); conditions: Potency: inhibition qHTS; further: potency means the concentration at half of the fitted maximal effect
Summary of the method: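 L. major PGAM (1.25nM final) was added to substrate buffer and pinned compound, incubated 45 minutes at room temperature, then Kinase-GloPlus added; luminescence read after 10 minutes. Buffer: 100 mM TEA pH 7.6, 5 mM MgCl2, 0.01% Tween-20.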

[12] = molecular target: Ubiquitin carboxyl-terminal hydrolase 1 (Homo sapiens) (UniProt O94782); test: Inhibitors of USP1/UAF1: Pilot qHTS (AID 504865);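 further: rhodamine fluorescence freed from ubiquitin-rhodamine substrate followed over time; top concentration of the series differs between compounds; nearly all actives have a fitted effect of over 35% in size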
Summary of the method: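 USP1/UAF1 complex at 1 nM preincubated 15 min at room temperature with compound, then Ub-Rho substrate added at 150 nM final. Fluorescence (480/540 nm) read kinetically in 50 mM HEPES pH 7.8, 0.5 mM EDTA, 1 mM TCEP, 0.1 mg/ml BSA, 0.01% Tween-20.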

[13] = qHTS for Inhibitors of ATXN expression: Validation of Cytotoxic Assay (AID 588349)
Summary of the method: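 Cytotoxicity counter-screen: ATP-based luminescent viability (CellTiter Glo) after 72 hr exposure of HEK293 cells to a compound titration at 37 degrees C.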

[14] = molecular target: D(1A) dopamine receptor (Homo sapiens) (UniProt P21728); test: HTS Assay for Allosteric Agonists of the Human D1 Dopamine Receptor: Primary Screen for Antagonists (AID 488983);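 further: calcium flux response to an EC80 dopamine challenge measured with no-wash dye; nearly all actives have a fitted effect of over 65% in size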
Summary of the method: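 Calcium-flux read-out in inducible HEK293 T-REx cells expressing D1, dye-loaded 30–90 min at room temperature. Kinetic reads: 180 s after compound (agonist phase), then 180 s after an EC80 dopamine challenge.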

[15] = qHTS for Inhibitors of ATXN expression: Validation (AID 588378); further: series mostly up to about 57 µM; nearly all actives have a fitted effect of over 75% in size
Summary of the method: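 HEK293 cells carrying ATXN2-firefly luciferase reporter, treated with compound 24 h at 37 °C. Viability read first by CellTiter-Fluor (405/525 nm), then reporter expression by Bright-Glo luminescence; controls were a known ATXN2 expression inhibitor and a luciferase inhibitor.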

[16] = molecular target: ATP-dependent 6-phosphofructokinase (Trypanosoma brucei brucei) (UniProt O15648); test: qHTS Assay to Find Inhibitors of T. brucei phosphofructokinase: hit validation (AID 492961);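 further: luminescence reports ADP formed as PFK phosphorylates fructose-6-phosphate with ATP; series mostly up to about 51 µM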
Summary of the method: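 Percent activity derived from corrected luminescence, normalized between 0x and 1x enzyme controls, then fitted to concentration-response curves. Conditions: 1.25 nM PFK, 0.1 mM ATP, 0.5 mM F6P, 45 min RT.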

Sequence of phosphoglycerate mutase (Leishmania major) (Q4Q090 1-553): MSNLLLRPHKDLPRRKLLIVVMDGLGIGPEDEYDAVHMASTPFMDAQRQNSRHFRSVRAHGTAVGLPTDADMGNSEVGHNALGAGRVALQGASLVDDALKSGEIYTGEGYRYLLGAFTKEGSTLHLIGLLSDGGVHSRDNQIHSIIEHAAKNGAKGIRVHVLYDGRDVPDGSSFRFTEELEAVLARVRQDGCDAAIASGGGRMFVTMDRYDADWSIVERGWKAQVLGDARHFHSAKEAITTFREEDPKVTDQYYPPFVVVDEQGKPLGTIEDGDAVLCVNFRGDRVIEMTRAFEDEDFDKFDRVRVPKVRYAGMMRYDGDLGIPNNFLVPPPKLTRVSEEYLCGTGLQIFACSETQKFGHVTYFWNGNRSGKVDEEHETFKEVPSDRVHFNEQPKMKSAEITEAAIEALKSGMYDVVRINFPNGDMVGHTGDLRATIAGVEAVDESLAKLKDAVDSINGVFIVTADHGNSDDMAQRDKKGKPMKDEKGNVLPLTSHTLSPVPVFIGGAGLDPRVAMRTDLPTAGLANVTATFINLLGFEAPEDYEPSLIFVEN
Sequence of D(1A) dopamine receptor (Homo sapiens) (P21728 whole entry, looked up): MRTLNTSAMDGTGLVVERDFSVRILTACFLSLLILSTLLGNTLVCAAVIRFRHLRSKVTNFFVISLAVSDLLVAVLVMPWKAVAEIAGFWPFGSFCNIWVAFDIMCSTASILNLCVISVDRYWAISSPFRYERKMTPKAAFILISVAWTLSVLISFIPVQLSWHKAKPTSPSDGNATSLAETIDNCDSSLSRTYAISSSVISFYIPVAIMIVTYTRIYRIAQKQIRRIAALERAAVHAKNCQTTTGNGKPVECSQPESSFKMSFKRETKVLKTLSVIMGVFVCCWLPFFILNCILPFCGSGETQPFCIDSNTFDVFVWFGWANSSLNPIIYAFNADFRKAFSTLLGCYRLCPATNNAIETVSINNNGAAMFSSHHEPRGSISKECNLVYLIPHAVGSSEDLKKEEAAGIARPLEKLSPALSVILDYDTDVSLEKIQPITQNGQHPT
Sequence of Peptidyl-prolyl cis-trans isomerase NIMA-interacting 1 (Homo sapiens) (Q13526 whole entry, looked up): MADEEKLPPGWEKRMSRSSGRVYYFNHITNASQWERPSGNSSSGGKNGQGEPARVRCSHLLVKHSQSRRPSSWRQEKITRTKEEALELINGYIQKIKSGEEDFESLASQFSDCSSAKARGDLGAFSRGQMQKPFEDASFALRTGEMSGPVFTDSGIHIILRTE
Sequence of ATPase family AAA domain-containing protein 5 (Homo sapiens) (Q96QE3 whole entry, looked up, the tested form may be a part): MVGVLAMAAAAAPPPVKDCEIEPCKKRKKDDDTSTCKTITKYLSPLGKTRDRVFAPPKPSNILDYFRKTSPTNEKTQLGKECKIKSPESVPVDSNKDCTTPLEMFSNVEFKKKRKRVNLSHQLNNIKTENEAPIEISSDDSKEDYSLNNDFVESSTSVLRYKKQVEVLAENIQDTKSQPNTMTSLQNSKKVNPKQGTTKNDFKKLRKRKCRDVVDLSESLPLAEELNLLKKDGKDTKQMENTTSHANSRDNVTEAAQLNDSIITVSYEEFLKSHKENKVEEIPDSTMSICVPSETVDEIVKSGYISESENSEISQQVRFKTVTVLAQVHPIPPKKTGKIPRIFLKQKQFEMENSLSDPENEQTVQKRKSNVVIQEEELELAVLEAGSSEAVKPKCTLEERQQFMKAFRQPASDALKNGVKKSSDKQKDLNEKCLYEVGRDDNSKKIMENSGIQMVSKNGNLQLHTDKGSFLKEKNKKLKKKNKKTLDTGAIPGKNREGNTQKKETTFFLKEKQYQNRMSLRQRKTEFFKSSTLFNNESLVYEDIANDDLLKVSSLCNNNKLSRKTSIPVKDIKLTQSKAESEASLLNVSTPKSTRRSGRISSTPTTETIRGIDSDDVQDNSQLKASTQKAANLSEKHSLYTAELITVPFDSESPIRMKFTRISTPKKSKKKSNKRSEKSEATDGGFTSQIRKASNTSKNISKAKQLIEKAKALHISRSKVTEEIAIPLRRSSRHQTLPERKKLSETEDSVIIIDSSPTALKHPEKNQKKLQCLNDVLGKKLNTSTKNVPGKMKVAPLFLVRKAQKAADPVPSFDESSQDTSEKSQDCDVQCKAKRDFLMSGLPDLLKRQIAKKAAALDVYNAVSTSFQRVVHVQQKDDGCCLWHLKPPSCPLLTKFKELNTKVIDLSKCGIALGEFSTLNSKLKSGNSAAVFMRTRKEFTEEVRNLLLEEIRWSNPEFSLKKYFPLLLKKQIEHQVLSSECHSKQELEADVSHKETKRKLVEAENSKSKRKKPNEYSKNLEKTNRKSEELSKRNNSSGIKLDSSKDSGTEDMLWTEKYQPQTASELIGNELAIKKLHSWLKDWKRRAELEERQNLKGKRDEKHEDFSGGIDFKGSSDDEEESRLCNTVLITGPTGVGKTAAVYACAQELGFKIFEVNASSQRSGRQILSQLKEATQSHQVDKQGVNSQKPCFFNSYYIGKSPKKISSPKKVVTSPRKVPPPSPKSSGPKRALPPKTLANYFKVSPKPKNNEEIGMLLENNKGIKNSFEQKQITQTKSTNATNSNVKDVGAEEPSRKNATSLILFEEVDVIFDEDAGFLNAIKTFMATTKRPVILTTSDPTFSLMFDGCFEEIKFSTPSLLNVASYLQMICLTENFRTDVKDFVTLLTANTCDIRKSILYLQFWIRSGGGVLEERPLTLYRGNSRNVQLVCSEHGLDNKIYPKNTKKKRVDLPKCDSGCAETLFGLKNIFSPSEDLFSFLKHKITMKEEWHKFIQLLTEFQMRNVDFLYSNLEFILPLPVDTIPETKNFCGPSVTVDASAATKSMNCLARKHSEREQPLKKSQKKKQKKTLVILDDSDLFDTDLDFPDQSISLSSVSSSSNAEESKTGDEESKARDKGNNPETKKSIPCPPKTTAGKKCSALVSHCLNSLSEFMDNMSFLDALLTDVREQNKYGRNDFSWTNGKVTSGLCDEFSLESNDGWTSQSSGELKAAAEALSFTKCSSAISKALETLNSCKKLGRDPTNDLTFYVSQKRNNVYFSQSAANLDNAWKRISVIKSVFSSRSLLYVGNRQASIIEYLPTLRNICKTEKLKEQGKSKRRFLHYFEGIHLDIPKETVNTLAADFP
Sequence of Galactokinase (Homo sapiens) (P51570 whole entry, looked up): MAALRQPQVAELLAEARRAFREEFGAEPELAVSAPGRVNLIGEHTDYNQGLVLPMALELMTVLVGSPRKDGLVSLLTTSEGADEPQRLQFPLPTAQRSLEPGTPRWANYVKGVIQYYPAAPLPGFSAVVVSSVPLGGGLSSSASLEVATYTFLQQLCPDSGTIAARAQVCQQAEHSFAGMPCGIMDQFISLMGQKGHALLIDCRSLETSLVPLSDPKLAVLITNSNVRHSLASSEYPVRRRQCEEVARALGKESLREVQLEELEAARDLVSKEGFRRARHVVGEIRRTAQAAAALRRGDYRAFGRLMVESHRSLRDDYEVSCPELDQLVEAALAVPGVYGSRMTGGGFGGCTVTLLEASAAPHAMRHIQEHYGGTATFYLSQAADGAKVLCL
Sequence of Ubiquitin carboxyl-terminal hydrolase 1 (Homo sapiens) (O94782 whole entry, looked up): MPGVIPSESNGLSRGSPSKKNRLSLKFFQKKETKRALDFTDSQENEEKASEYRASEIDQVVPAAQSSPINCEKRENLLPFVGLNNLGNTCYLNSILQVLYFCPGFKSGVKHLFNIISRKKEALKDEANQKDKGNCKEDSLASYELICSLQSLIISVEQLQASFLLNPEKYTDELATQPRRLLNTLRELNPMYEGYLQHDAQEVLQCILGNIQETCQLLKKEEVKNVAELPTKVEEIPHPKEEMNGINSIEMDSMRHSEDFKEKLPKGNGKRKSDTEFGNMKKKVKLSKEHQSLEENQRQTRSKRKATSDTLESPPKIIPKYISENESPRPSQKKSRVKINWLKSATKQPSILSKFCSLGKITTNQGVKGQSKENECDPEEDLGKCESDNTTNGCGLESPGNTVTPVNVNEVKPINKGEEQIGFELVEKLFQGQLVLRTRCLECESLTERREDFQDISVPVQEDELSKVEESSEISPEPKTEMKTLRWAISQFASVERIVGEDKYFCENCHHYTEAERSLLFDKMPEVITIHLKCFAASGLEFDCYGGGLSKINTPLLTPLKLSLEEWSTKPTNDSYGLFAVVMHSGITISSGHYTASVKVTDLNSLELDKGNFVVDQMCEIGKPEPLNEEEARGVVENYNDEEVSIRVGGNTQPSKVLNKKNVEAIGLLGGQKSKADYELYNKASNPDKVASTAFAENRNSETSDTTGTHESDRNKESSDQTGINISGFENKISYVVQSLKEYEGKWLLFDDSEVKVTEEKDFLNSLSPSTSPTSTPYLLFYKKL
Sequence of Phosphoglycerate kinase, glycosomal (Trypanosoma brucei brucei) (P07378 whole entry, looked up): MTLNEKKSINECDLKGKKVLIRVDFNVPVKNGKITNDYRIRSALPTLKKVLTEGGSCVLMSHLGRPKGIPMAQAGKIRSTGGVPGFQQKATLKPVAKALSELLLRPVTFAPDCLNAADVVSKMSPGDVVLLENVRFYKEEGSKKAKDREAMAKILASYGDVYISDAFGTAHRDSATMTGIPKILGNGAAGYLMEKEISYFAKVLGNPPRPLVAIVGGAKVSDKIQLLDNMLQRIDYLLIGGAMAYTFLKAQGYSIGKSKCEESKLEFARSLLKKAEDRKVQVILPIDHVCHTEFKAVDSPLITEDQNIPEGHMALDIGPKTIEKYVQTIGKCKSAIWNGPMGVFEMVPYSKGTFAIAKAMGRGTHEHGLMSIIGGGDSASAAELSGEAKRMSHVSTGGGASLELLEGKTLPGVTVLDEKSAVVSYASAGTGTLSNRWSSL

CN(C)CCCC1(c2ccc(F)cc2)OCc2cc(C#N)ccc21 (configuration not stated)
6.56%: viability change [6]
inactive: outcome [1] | outcome [2] | Potency [3] | Potency [4] | outcome [5] | Potency [6] | outcome [7] | Potency [8] | outcome [9] | Potency [10] | Potency [11] | Potency [12] | outcome [13]

O=c1ccc2ccc(O)c(O)c2o1
21%: viability change [6]
inactive: outcome [1] | outcome [2] | Potency [14] | Potency [4] | Potency [6] | outcome [7] | Potency [11] | Potency [12] | outcome [13] | Potency [15]

Cc1cc(O)c2c(c1)C(=O)c1cc(O)cc(O)c1C2=O
-15.1%: viability change [6]
inactive: outcome [1] | outcome [2] | Potency [3] | Potency [14] | Potency [4] | outcome [5] | Potency [6] | outcome [7] | Potency [8] | outcome [9] | Potency [10] | outcome [13] | Potency [15]

O=C(NCC1CCCCN1)c1cc(OCC(F)(F)F)ccc1OCC(F)(F)F (configuration not stated)
inactive: outcome [1] | outcome [7] | Potency [8] | Potency [12]

C[C@@H](N)C1CCC(C(=O)Nc2ccncc2)CC1 (some centres not stated)
inactive: outcome [1] | outcome [2] | Potency [3] | Potency [14] | Potency [4] | Potency [6] | outcome [7] | Potency [8] | outcome [9] | Potency [10] | Potency [11] | Potency [12] | outcome [13] | Potency [15]
2.27%: viability change [6]

O=C1c2ccccc2-c2n[nH]c3cccc1c23
active: Potency [11] 21.3 µM
inactive: outcome [1] | outcome [2] | Potency [3] | Potency [14] | outcome [16] | Potency [4] | outcome [5] | outcome [7] | Potency [8] | Potency [10] | Potency [12] | Potency [15]

CCOC(=O)C(C)Oc1cccc2c(=O)n(CC(=O)Nc3ccc4c(c3)OCCO4)ccc12 (configuration not stated)
inactive: outcome [2] | Potency [3] | Potency [14] | outcome [5] | Potency [6] | Potency [10] | Potency [11] | Potency [12] | outcome [13] | Potency [15]
-3.9%: viability change [6]
